Results published in PubChem BioAssay (NCI).
This is part of a sample that, as a whole, favours compounds with a hit. Of some 83,000 tested, about 20% had one in any assay.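 Single-dose data. Exposure time 48 hours. Values below 10 considered active.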 The source made the active and inactive calls.

What follows are compounds tested on K-562 leukemia (assay: NCI-60 one-dose screen, 48 h (100 = growth as untreated, 0 = no growth, -100 = all killed)). Details: 10 µM unless noted.
In the case of `O=C(CCl)c1ccc([N+](=O)[O-])o1`, the growth is reported as -36.7% (active). In the case of `CCCCCSC1C2C(=O)C(Br)=CC13CCNc1c(O)c4c5c(c13)=[N+]2CCC=5C=N4` (centres undefined), the growth is reported as -32% (active). For `COc1ccc(C/C(C)=C(\c2ccc(OCCN3CCOCC3)cc2)c2ccc(OC(=O)Cc3ccccc3)cc2)cc1`, the growth was -24.7% (active). `Cn1cc(-c2csc(-c3cn(CCCCN4CCCCC4)c4ccc(F)cc34)n2)c2cccnc21` was tested, and the growth was -76.1% (active). With `COc1ccc2c(c1)c(-c1nc(-c3cn(C)c4ncccc34)cs1)cn2CCCCN1CCCCC1` the growth was -66.8% (active). With `C[n+]1c(/C=C/c2ccc(N(CCCl)CCCl)cc2)sc2ccccc21` the growth was 15.3% (inactive). For `C=CC[Se]C(=O)c1ccccc1OC(C)=O`, the growth was 46.8% (inactive). `CC(=O)OC1CCC2C3CCC4=C/C(=N/OC(=O)c5ccc(N(CCCl)CCCl)cc5)CCC4(C)C3CC(C)C12` (centres undefined) was tested, and the growth was 18.2% (inactive). For `CCCCCCCC[n+]1ccc2ccccc2c1`, the growth was 22.6% (inactive). For `Cn1cccc1C1CC(=O)N(CCC[Se]C#N)C1=O` (centres undefined), the growth was 16.2% (inactive). With `C[Se]C(=O)c1ccccc1OC(C)=O` the growth was 74.8% (inactive). `O=C1Nc2ccccc2C2c3cccn3-c3ccccc3CN12` (centres undefined) was tested, and the growth was 12.4% (inactive). For `CCOC(=O)[C@@H](C)C[C@H](Cc1ccccc1)NC(=O)c1csc([C@@H](C[C@H](C(C)C)N(C)C(=O)[C@H](CCC(C)C)NC(=O)[C@H]2CCCCN2C)OC(C)=O)n1`, the growth was 7.91% (active). For `COC(=O)[C@H](C[C@H](Cc1ccccc1)NC(=O)c1csc([C@@H](C[C@H](C(C)C)N(C)C(=O)[C@@H](NC(=O)[C@H]2CCCCN2C)C(C)C)OC(C)=O)n1)NC(=O)OCc1ccccc1`, the growth was 5.76% [8.5 µM] (active). In the case of `CC1(C)N=C(N)N=C(N)N1c1ccc(OCCCNC(=O)Nc2ccc(S(=O)(=O)F)cc2)c(Cl)c1`, the growth is reported as 25.2% (inactive). For `O=C(CN1CCN(C(=O)c2ccco2)CC1)Nc1ccc(Cl)cc1C(=O)c1ccccc1Cl`, the growth was 80.6% (inactive). For `Cc1cc(N(CCCl)CCCl)ccc1C=Nc1ccccc1-c1ccccc1`, the growth was 85% (inactive). For `Cn1cc(-c2csc(-c3cn(CCN4CCOCC4)c4ccccc34)n2)c2cccnc21`, the growth was 44.8% (inactive). With `CCOC(=O)[C@@H](C)C[C@H](Cc1ccccc1)NC(=O)c1csc([C@@H](C[C@H](C(C)C)N(C)C(=O)[C@H](CC)NC(=O)[C@H]2CCCCN2C)OC(C)=O)n1` the growth was 6.71% (active). For `ClC1=C(Cl)C(Cl)(C2(Cl)C(Cl)=C(Cl)C(Cl)=C2Cl)C(Cl)=C1Cl`, the growth was -24.6% (active). In the case of `O=C([O][Hg][CH2]C1OCCOC1[CH2][Hg][O]C(=O)c1ccccc1)c1ccccc1` (centres undefined), the growth is reported as -36% (active). In the case of `COc1ccc([As]=[As]c2ccc(OC)c(NCS(=O)(=O)O)c2)cc1NCS(=O)(=O)O` (centres undefined), the growth is reported as -2.74% (active). For `[Cl][Hg][n]1c(-c2ccco2)nc2ccccc21`, the growth was 78.8% (inactive). For `CCC[CH2][Sn]([CH2]CCC)([CH2]CCC)[O]c1ccc(Cl)cc1Cl`, the growth was -65% (active). In the case of `NC(CCl)CCl`, the growth is reported as 116% (inactive). For `CN1CCC(c2c[nH]c3ccccc23)C1` (centres undefined), the growth was 109% (inactive). For `CCCCCCCCCCCCCCCCCC1OC[C@@H](COC(=O)O[C@@H](C(=O)O[C@H]2C[C@@]3(O)[C@@H](OC(=O)c4ccccc4)[C@@H]4[C@]5(OC(C)=O)CO[C@@H]5C[C@H](O)[C@@]4(C)C(=O)[C@H](OC(C)=O)C(=C2C)C3(C)C)[C@@H](NC(=O)c2ccccc2)c2ccccc2)O1` (some centres undefined), the growth was 46.6% (inactive). With `CC1=C([Te]c2ccc(O)cc2)C(=O)c2ccccc2C1=O` the growth was -36.6% (active). In the case of `O=C1NC(=O)C(=Cc2cn(CCCCCCn3c4ccccc4c(=O)c4ccccc43)c3ccccc23)C(=O)N1`, the growth is reported as 77.4% (inactive). With `CC(C)OC(=O)[C@H](C)NP(=O)(Oc1ccccc1)C1CCCN(O)C1=O` (some centres undefined) the growth was 94.2% (inactive). For `CCCCCCC(=O)NC1=C(N2CC2)C(=O)C(NC(=O)CCCCCC)=C(N2CC2)C1=O`, the growth was 70.7% (inactive). For `COc1ccc(/C=C\c2cc(OC)c(OC)c(OC)c2)cc1NS(=O)(=O)c1ccc(Cl)cc1`, the growth was 36.8% (inactive). In the case of `CC[C@H](C)[C@H](NC(=O)[C@H]1CCCCN1C)C(=O)N(C)[C@H](CC(=O)c1nc(C(=O)N[C@@H](Cc2ccccc2)C[C@H](C)C(=O)O)cs1)C(C)C`, the growth is reported as 32.2% (inactive). For `C[C@]12C[C@@H](CO)[C@H](O)C[C@@H]1CC[C@@H]1[C@@H]2CC[C@]2(C)[C@@H](O)CC[C@@H]12`, the growth was 74.7% (inactive).
